PRMT1 inh: PRMT1 (human) inhibition, primary screen; inhibition, % at 2.79 µM; AID 652257; 370,000 tested, 1.3% active; Q99873; recombinant PRMT1, activity-based probe fluorescence polarization;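 active = inhibition above about 21% made by adding two undisclosed values, limit read from the data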
TLR4-MyD88 BLA: TLR4-MyD88 interaction inhibition in cells | O00206+Q99836 | HeLa CL3-4 TLR4/MyD88 BLA complementation, FRET ratio | inhibition, % at 8.4 µM | 200,000 tested, 0.18% active | AID 861; in the data active = inhibition above about 25%;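 note: 0% = vehicle and 100% = reference inhibitor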
Target sequence (O00206 whole entry, looked up): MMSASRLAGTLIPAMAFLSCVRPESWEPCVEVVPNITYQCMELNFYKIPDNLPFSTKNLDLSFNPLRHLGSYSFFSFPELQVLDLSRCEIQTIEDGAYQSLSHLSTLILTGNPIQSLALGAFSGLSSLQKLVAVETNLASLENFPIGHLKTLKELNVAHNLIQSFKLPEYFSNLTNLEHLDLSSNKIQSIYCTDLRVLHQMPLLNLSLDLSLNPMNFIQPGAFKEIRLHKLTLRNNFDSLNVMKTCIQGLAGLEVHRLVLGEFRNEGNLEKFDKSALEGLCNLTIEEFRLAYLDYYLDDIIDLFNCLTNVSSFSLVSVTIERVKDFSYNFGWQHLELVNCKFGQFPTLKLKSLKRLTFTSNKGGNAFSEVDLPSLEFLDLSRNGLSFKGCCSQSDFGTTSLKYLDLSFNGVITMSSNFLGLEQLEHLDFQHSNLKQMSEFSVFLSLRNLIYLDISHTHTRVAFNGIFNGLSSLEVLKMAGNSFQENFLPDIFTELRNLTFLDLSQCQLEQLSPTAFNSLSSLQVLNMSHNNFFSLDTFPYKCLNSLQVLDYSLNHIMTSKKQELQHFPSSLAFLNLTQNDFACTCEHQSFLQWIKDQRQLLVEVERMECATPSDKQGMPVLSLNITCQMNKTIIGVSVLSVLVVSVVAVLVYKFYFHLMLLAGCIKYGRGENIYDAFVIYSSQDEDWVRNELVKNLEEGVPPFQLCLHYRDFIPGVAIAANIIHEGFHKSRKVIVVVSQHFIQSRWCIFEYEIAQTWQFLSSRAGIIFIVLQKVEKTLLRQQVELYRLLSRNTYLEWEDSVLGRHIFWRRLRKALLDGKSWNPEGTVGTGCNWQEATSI
Target sequence (Q99836 whole entry, looked up): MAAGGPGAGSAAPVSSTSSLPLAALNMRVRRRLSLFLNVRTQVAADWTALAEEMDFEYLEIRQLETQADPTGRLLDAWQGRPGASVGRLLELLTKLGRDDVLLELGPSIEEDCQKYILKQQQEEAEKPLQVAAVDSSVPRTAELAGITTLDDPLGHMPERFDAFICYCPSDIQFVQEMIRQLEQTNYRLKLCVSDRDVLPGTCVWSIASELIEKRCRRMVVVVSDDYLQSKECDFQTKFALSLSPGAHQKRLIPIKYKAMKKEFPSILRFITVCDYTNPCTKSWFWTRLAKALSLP
NOD2-RIPK2 inh: inhibitors of human NOD2-RIPK2 interaction; inhibition, % at 4.98 µM; CHO BLA complementation NOD2-RIPK2, CCF4 ratio; 360,000 tested, 0.38% active; in the data active = inhibition above about 21%;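 note: 0% = vehicle only and 100% = reference blocker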
TLR9-MyD88 inh: TLR9-MyD88 interaction inhibition; 340,000 tested, 0.21% active; inhibition, % at 4.98 µM; CHO BLA complementation TLR9-MyD88, CCF4 FRET ratio;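 active = inhibition above the mean over all tested compounds plus 3 SD, cut at about 21% in these data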;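 note: 0% = DMSO only wells and 100% = clavulanate BLA inhibitor control wells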
ABHD5 PLIN5 PPI: inhibitors of human ABHD5-perilipin-5 interaction; Split G. princeps luciferase complementation, luminescence, 4 h; inhibition, % at 4 µM; 360,000 tested, 0.78% active; AID 602281;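 active = inhibition above the mean inhibition across every tested compound plus 3 SD, cut at about 22% in these data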;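 note: 0% = DMSO only wells and the 100% control is not disclosed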
rCAG binder: binds r(CAG) RNA repeats. r(CAG) RNA repeat, TO-PRO-1 dye displacement fluorescence. inhibition, % at 3 µM. 370,000 tested, 1.3% active;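 active = inhibition above the plate cutoff, the mean of all test compounds on that plate plus 3 SD, cut at about 35% in these data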;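 note: 0% = DMSO alone and 100% = 100 µM mitoxantrone as full dye displacement; higher means more dye released from RNA so lower well fluorescence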
NOD2-RIPK2 conf: confirmation of human NOD2-RIPK2 interaction inhibitors; shares compounds with NOD2-RIPK2 inh; CHO cells, NOD2-RIPK2 BLA complementation, CCF4 FRET; inhibition, % at 4.98 µM; 1,200 tested, 70% active;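 active = mean inhibition across replicates above a set limit taken from the earlier primary screen, cut at about 21% in these data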;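 note: 0% = DMSO-only wells and the high end = clavulanate BLA-blocked wells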
BLA counter: counter-screen for NOD2-RIPK2 interaction inhibitors: BLA reporter; shares compounds with NOD2-RIPK2 inh; CHO BLA reporter, CCF4 FRET ratio, counterscreen; inhibition, % at 4.98 µM; 1,200 tested, 57% active; AID 624371;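 active = mean inhibition above the low-control mean inhibition plus three low-control SD, cut at about 11% in these data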;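 note: 0% = DMSO only wells and 100% = clavulanate high control wells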
Numbers without * were called inactive; x = no result given. This is a sample that favours compounds with a hit; in the whole collection about 3.3% have one here.

SMILES	PRMT1 inh	TLR4-MyD88 BLA	NOD2-RIPK2 inh	TLR9-MyD88 inh	ABHD5 PLIN5 PPI	rCAG binder	NOD2-RIPK2 conf	BLA counter
Nc1c(S(=O)(=O)c2ccccc2)csc1C(=O)O	-1.7	1.8	43.7*	-12.2	2.2	5.9	-8.0	-4.0
O=C(O)c1ccc(NC(=O)c2ccccc2NC(=O)c2cccc(F)c2)cc1	5.0	x	1.7	3.0	8.0	7.5	x	x
COC(=O)Cc1nnn2c1[C@H](C)[C@@H](OC)c1ccc(C(F)(F)F)cc1-2	-2.1	x	x	x	x	-1.3	x	x
CSc1nsc2nc(=O)c(/C=C3\C=Nc4ccccc43)c(N)n12	-0.5	-4.8	-10.6	-0.3	-2.4	31.2	x	x
CSCCC(NC(=O)c1ccco1)C(=O)NCC(C)(C)N1CCOCC1 (centres undefined)	-3.2	x	5.4	-5.9	2.0	0.3	x	x
OCC1OC(Nc2ccccc2C=NO)C(O)C1O (centres undefined)	2.0	x	-14.9	-2.4	-7.6	0.1	x	x
O=C(/C=C(\Nc1cccc(OC(F)F)c1)c1ccccc1)c1ccccc1	1.6	x	x	x	x	2.6	x	x
COc1cccc(OC)c1C(=O)NC(=S)Nc1ccc2oc(-c3ccncc3)nc2c1	-3.1	-1.7	63.9*	-21.0	-9.7	0.2	-10.2	-1.9
O=c1c(O)c(-c2ccccc2)oc2cc(O)ccc12	3.1	x	24.6*	x	3.1	9.7	32.1*	29.4*
Cc1cc(C)c2sc(N(CCCN(C)C)C(=O)c3ccc(S(=O)(=O)N4CCc5ccccc5C4)cc3)nc2c1	x	x	23.9*	13.7	11.4	x	30.1*	16.5*
Cc1cc(-c2ccco2)c(C#N)c2nc3ccccc3n12	-0.6	12.0	22.4*	4.6	-7.2	17.6	17.8	14.8*
COc1ccc(-c2cc(-c3cccs3)nc3sc(C#N)c(N)c23)cc1	6.8	17.1	44.7*	13.4	2.6	8.0	51.4*	68.6*
CNc1c2cccc(C)c2nc2c(C(=O)NCCN(C)C)cccc12	3.5	x	40.8*	6.7	0.6	5.2	58.0*	28.6*
NNc1nc2ccc(F)cc2s1	2.0	-6.5	29.9*	6.7	-3.4	21.6	-4.6	-4.0
O=Nc1c(O)n(Cc2ccc(Cl)cc2)c2ccccc12	-4.0	3.3	22.5*	20.1	-2.4	9.4	22.1*	16.9*
Cc1ccc(O)c(C2=Nc3ccccc3N=C(c3ccco3)C2)c1	2.1	-4.1	23.2*	12.1	1.7	5.8	8.5	46.3*
COc1ccc2c(c1)C(C)=CC(C)(C)N2S(=O)(=O)c1ccc(NC(C)=O)cc1	-0.3	x	25.9*	-5.5	-0.1	-5.4	14.1	-4.0
O=C1c2ccccc2C(=Cc2cccnc2)c2ccccc21	7.0	x	1.9	4.0	7.4	14.7	x	x
COc1ccc(NC2=CC(=O)CC(C)(C)C2)cc1OC	0.6	11.3	22.7*	-4.9	1.8	-1.9	-11.2	-2.9
O=S(=O)(c1cccs1)N1CCN(CC(O)COc2cccc(Br)c2)CC1 (centres undefined)	1.8	8.9	21.5*	-2.7	-0.2	-4.2	-27.6	-0.5
CCC1(c2ccccc2)NC(=O)N(CC(=O)Nc2ccc3c(c2)CCC3)C1=O (centres undefined)	-0.4	x	-9.6	-3.0	0.8	0.8	x	x
Cc1ccc(S(=O)(=O)N2CCCCC2)cc1C(=O)NCCCN1CCOCC1	-1.9	x	-7.3	-6.8	-3.3	-5.6	x	x
CC(COc1ccc(OC(F)(F)F)cc1)CN1CCC(C(O)(c2ccccc2)c2ccccc2)CC1 (centres undefined)	0.2	x	x	x	x	2.6	x	x
COc1ccc(N2CCN(c3nccs3)CC2)cc1	-0.7	x	-5.1	-2.7	1.2	-1.5	x	x
CC(C)NS(=O)(=O)c1ccc(OCC(=O)N2CCN(c3ccccc3)CC2)cc1	-3.5	7.4	67.8*	1.6	-4.9	-5.7	-5.9	-2.5
SMILES	PRMT1 inh	TLR4-MyD88 BLA	NOD2-RIPK2 inh	TLR9-MyD88 inh	ABHD5 PLIN5 PPI	rCAG binder	NOD2-RIPK2 conf	BLA counter
CCC(CC)NC(=O)/C=C/c1ccccc1Cl	-3.1	1.6	-5.4	2.4	1.4	-1.9	x	x
O=c1c(O)c(-c2cccs2)oc2ccc(Cl)cc12	1.6	14.0	44.5*	21.0*	-6.6	-16.2	45.4*	51.6*
O=C(Nc1nccs1)c1cc(-c2ccccc2)nc2ccccc12	0.1	7.6	6.0	4.9	4.5	3.9	x	x
CCc1cccc(C)c1NC(=O)COC(=O)c1c2c(nc3ccccc13)/C(=C\c1cccs1)CCC2	-3.0	-10.0	1.0	-8.7	5.7	8.7	x	x
Cc1cc(SC#N)cc(C)c1NC(=O)CCl	15.2	12.9	30.7*	10.4	-43.6	0.9	28.3*	-0.6
CN(C)c1ccc(/C=C/C(=O)c2ccccc2O)cc1	1.2	14.2	-0.3	6.3	-0.6	-5.6	x	x
O=C1Nc2cc(C(=O)NCCN3CCCCCC3)ccc2S/C1=C/c1ccccc1F	-2.5	x	21.8*	5.5	6.4	12.9	48.9*	51.2*
CCC(Sc1nc2ccsc2c(=O)n1Cc1ccc(C(=O)O)cc1)C(=O)Nc1cc(Cl)ccc1C (centres undefined)	3.6	x	-18.4	2.6	10.6	13.8	x	x
CN(c1ccccc1)S(=O)(=O)c1ccc(C(=O)NCC(c2ccco2)N2CCCCC2)cc1 (centres undefined)	-5.1	x	24.6*	8.1	-5.3	2.6	1.7	-2.4
O=Cc1ccc(-c2nc3ccccc3s2)o1	3.0	15.2	-3.6	-0.6	-3.5	5.2	x	x
COc1ccc(C(C(=O)NC(C)(C)C)n2c(-c3ccc(C(F)(F)F)cc3)nc3ccccc32)cc1 (centres undefined)	0.6	x	-21.4	x	-9.3	2.4	x	x
Cc1cc(-c2nnc(CCC(=O)NC(C)c3ccc(F)cc3)o2)no1 (centres undefined)	1.3	13.6	-13.0	6.9	-1.7	1.6	x	x
CCCCNC(=O)c1nc(C2CCN(S(=O)(=O)c3cccc(C(F)(F)F)c3)CC2)oc1-c1cccc(C(F)(F)F)c1	3.3	x	-7.6	x	3.8	0.8	x	x
CCc1cccc(CC)c1NC(=O)c1cccc(NC(=O)c2ccccc2)c1	-0.3	3.5	3.9	-2.4	-4.0	-4.1	x	x
CN1CC=C2C(C#N)=C(N)C(C#N)(C#N)C(CCc3ccccc3)C2C1 (centres undefined)	x	0.0	-6.3	-2.0	-7.4	x	x	x
O=C(CSc1nc(O)c(C2CCCCC2)c(=O)[nH]1)Nc1ccccc1Cl	4.5	x	-1.8	4.1	-6.7	3.1	x	x
